# Results as given in article PMC11024108.
# Tests used:
# [1] = target: Cytochrome c oxidase subunit 6C (UniProt P09669); experiment: cross-link between two proteins; cross-linking mass spectrometry
# [2] = target: Malate dehydrogenase, mitochondrial (UniProt P40926); experiment: as above
# [3] = target: Trifunctional enzyme subunit alpha, mitochondrial (UniProt P40939); experiment: as above
# [4] = target: Solute carrier family 25 member 3 (UniProt Q00325); experiment: co-fractionation; co-fractionation; cross-linking mass spectrometry
# [5] = target: 10 kDa heat shock protein, mitochondrial (UniProt P61604); experiment: cross-link between two proteins; cross-linking mass spectrometry
# [6] = target: ATP synthase F(1) complex subunit epsilon, mitochondrial (UniProt P56381); experiment: as above
# [7] = target: ATPase inhibitor, mitochondrial (UniProt Q9UII2); experiment: as above
# [8] = target: Frataxin, mitochondrial (UniProt Q16595); experiment: as above
# [9] = target: Trifunctional enzyme subunit beta, mitochondrial (UniProt P55084); experiment: as above
# [10] = target: Ras-related protein Rab-11B (UniProt Q15907); experiment: cross-link between two proteins; co-fractionation; cross-linking mass spectrometry
# [11] = target: BOS complex subunit NOMO2 (UniProt Q5JPE7); experiment: cross-link between two proteins; cross-linking mass spectrometry
# [12] = target: Alpha-internexin (UniProt P46660); experiment: as above
# [13] = target: AP-2 complex subunit beta (UniProt Q9DBG3); experiment: as above
# [14] = target: AP2-associated protein kinase 1 (UniProt Q3UHJ0); experiment: as above
# [15] = target: AP-3 complex subunit mu-1 (UniProt Q9Y2T2); experiment: as above
# [16] = target: ADP/ATP translocase 2 (UniProt P51881); experiment: as above
# [17] = target: 3-hydroxyisobutyryl-CoA hydrolase, mitochondrial (UniProt Q6NVY1); experiment: as above
# [18] = target: Aconitate hydratase, mitochondrial (UniProt Q99798); experiment: as above
# [19] = target: AP-3 complex subunit beta-2 (UniProt Q9JME5); experiment: as above
# [20] = target: AP-3 complex subunit sigma-1 (UniProt Q9DCR2); experiment: as above
# [21] = target: B-cell receptor-associated protein 31 (UniProt Q61335); experiment: as above
# [22] = target: ADP-ribosylation factor-like protein 8B (UniProt Q9NVJ2); experiment: as above
# [23] = target: ATP synthase F(0) complex subunit 8 (UniProt P03928); experiment: as above
# [24] = target: Brain acid soluble protein 1 (UniProt Q91XV3); experiment: as above
# [25] = target: P2X purinoceptor 7 (UniProt Q9Z1M0); experiment: as above
# [26] = target: 14-3-3 protein zeta/delta (UniProt P63101); experiment: as above
# [27] = target: 2-oxoglutarate dehydrogenase-like, mitochondrial (UniProt Q9ULD0); experiment: as above
# [28] = target: Elongation factor Tu, mitochondrial (UniProt P49411); experiment: cross-linking mass spectrometry
# [29] = target: Large ribosomal subunit protein bL12m (UniProt P52815); experiment: cross-linking mass spectrometry
# [30] = target: Large ribosomal subunit protein mL45 (UniProt Q9BRJ2); experiment: cross-linking mass spectrometry
# [31] = target: Leucine-rich PPR motif-containing protein, mitochondrial (UniProt P42704); experiment: cross-linking mass spectrometry
# [32] = target: 3-hydroxyacyl-CoA dehydrogenase type-2 (UniProt Q99714); experiment: cross-link between two proteins; cross-linking mass spectrometry
# [33] = target: ATP synthase peripheral stalk subunit OSCP, mitochondrial (UniProt P48047); experiment: as above
# [34] = target: Acyl-coenzyme A thioesterase 9, mitochondrial (UniProt Q9Y305); experiment: as above
# [35] = target: Alpha-aminoadipic semialdehyde dehydrogenase (UniProt P49419); experiment: as above
# [36] = target: Aspartate--tRNA ligase, mitochondrial (UniProt Q6PI48); experiment: as above
# [37] = target: Delta(3,5)-Delta(2,4)-dienoyl-CoA isomerase, mitochondrial (UniProt Q13011); experiment: as above
# [38] = target: Elongation factor G, mitochondrial (UniProt Q96RP9); experiment: as above
# [39] = target: Heat shock protein 75 kDa, mitochondrial (UniProt Q12931); experiment: as above
# [40] = target: Hydroxyacyl-coenzyme A dehydrogenase, mitochondrial (UniProt Q16836); experiment: as above
# [41] = target: Isocitrate dehydrogenase [NAD] subunit alpha, mitochondrial (UniProt P50213); experiment: as above
# [42] = target: NADH dehydrogenase [ubiquinone] 1 alpha subcomplex subunit 5 (UniProt Q16718); experiment: as above
# [43] = target: Polyribonucleotide nucleotidyltransferase 1, mitochondrial (UniProt Q8TCS8); experiment: as above
# [44] = target: Presequence protease, mitochondrial (UniProt Q5JRX3); experiment: as above
# [45] = target: Solute carrier family 25 member 3 (UniProt Q00325); experiment: as above
# [46] = target: Stomatin-like protein 2, mitochondrial (UniProt Q9UJZ1); experiment: as above
# [47] = target: Succinate-semialdehyde dehydrogenase, mitochondrial (UniProt P51649); experiment: as above
# [48] = target: Transcription factor A, mitochondrial (UniProt Q00059); experiment: as above
# [49] = target: Tyrosine--tRNA ligase, mitochondrial (UniProt Q9Y2Z4); experiment: as above
# [50] = target: Zeta-crystallin (UniProt Q08257); experiment: as above
# [51] = target: Neurofilament heavy polypeptide (UniProt P19246); experiment: as above
# [52] = target: Neurofilament medium polypeptide (UniProt P08553); experiment: as above
# [53] = target: Alpha-actinin-2 (UniProt Q9JI91); experiment: as above
# [54] = target: Amphiphysin (UniProt Q7TQF7); experiment: as above
# [55] = target: Actin, cytoplasmic 1 (UniProt P60710); experiment: as above
# [56] = target: ATP synthase F(0) complex subunit e, mitochondrial (UniProt P56385); experiment: as above
# [57] = target: ATP-dependent 6-phosphofructokinase, platelet type (UniProt Q9WUA3); experiment: as above
# [58] = target: ATP synthase F(1) complex subunit alpha, mitochondrial (UniProt P25705); experiment: as above
# [59] = target: Bifunctional glutamate/proline--tRNA ligase (UniProt Q8CGC7); experiment: as above
# [60] = target: Actin-binding protein WASF1 (UniProt Q8R5H6); experiment: as above
# [61] = target: Stress-70 protein, mitochondrial (UniProt P38646); experiment: as above
# Chain of Trifunctional enzyme subunit alpha, mitochondrial (P40939 whole entry): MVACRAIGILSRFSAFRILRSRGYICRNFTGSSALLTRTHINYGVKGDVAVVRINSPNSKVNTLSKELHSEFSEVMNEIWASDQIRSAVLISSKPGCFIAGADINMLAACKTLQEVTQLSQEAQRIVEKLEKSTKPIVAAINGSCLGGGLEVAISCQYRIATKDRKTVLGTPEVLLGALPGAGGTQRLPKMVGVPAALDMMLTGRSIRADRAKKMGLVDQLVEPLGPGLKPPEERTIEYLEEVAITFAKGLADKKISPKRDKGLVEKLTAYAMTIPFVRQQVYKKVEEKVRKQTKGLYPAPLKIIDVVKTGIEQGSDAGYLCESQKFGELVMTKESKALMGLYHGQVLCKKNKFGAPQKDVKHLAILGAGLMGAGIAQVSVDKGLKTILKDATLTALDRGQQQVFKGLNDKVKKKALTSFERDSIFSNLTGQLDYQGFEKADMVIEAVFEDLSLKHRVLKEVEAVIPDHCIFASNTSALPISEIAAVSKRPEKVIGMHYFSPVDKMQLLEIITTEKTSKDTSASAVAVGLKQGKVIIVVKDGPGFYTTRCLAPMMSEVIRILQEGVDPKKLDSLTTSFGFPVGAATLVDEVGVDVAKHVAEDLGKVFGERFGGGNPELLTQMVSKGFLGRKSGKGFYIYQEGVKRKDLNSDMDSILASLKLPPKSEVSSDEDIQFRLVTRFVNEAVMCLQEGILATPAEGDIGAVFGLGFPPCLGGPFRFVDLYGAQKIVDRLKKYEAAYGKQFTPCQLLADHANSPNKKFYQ
# Chain of ATP synthase peripheral stalk subunit d, mitochondrial, O75947 (O75947 whole entry): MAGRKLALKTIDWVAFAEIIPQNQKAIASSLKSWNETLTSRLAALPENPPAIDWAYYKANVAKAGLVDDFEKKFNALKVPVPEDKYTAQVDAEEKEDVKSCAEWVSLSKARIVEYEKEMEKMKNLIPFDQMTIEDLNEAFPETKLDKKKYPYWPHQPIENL
# Chain of Solute carrier family 25 member 3 (Q00325 whole entry): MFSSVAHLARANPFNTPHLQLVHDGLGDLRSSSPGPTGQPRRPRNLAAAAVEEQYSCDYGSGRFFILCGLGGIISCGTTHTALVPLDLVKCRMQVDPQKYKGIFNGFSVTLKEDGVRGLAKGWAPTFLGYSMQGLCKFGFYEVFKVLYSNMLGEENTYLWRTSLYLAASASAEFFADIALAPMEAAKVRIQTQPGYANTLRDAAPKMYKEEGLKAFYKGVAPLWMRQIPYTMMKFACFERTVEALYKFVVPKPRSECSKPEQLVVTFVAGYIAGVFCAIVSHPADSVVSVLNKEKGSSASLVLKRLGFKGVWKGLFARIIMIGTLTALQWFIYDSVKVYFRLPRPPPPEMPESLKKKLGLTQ
# Chain of AP-2 complex subunit beta (Q9DBG3 whole entry, one chain of several): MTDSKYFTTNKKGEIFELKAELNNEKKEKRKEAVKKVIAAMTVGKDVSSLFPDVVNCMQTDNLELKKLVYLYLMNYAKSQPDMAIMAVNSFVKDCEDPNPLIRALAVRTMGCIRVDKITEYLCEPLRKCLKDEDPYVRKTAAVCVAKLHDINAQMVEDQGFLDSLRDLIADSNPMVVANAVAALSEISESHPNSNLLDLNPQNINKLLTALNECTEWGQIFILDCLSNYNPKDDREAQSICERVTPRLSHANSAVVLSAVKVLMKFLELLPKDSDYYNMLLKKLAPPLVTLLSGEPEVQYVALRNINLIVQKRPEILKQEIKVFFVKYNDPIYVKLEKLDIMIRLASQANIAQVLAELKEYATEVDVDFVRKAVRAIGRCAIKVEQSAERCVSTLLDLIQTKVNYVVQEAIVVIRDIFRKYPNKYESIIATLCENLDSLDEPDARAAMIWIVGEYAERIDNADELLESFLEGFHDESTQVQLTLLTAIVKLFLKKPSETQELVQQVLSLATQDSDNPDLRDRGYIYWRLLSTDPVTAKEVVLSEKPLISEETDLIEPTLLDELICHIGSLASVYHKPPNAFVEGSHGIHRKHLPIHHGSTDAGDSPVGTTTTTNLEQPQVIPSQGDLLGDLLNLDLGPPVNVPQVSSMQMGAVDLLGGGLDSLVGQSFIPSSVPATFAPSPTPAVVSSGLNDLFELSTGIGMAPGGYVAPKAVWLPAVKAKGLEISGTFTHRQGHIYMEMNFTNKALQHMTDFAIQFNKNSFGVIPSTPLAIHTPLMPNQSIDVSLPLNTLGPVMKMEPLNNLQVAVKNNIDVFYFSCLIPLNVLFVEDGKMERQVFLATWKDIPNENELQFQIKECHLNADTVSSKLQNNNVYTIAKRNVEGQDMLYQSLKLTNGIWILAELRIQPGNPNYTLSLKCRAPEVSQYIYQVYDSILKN
# Chain of Trifunctional enzyme subunit alpha, mitochondrial, P40939 (P40939 whole entry): as the sequence (P40939 whole entry) above
# Chain of Trifunctional enzyme subunit beta, mitochondrial (P55084 whole entry): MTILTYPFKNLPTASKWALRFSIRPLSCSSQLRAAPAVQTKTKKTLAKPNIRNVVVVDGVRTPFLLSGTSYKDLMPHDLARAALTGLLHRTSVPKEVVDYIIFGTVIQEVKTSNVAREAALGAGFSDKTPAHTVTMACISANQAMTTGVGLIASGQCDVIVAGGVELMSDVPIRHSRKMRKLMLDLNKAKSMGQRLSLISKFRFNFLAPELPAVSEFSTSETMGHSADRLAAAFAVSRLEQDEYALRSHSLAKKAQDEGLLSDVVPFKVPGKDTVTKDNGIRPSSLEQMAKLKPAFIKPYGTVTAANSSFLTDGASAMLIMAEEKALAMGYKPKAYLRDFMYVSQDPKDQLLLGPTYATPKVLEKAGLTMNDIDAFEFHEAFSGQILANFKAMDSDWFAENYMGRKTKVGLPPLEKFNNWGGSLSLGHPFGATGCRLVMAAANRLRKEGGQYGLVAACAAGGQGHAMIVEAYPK
# Chain of Glyceraldehyde-3-phosphate dehydrogenase, P16858 (P16858 whole entry): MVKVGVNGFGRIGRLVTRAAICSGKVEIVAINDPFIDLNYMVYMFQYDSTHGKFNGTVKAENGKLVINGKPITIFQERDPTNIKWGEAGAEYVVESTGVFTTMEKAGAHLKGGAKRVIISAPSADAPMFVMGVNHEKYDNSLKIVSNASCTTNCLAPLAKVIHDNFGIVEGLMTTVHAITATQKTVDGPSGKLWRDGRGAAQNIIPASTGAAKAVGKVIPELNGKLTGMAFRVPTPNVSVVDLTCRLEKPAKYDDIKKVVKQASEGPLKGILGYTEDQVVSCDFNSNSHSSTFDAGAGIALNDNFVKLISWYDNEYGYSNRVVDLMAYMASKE
# Chain of 14-3-3 protein zeta/delta (P63101 whole entry, stated change not applied): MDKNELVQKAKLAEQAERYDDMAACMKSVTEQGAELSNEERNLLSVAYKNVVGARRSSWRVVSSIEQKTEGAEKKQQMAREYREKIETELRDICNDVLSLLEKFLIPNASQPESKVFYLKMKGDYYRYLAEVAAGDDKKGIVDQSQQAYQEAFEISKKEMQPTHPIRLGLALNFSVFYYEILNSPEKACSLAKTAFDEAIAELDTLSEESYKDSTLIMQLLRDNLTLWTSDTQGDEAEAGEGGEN
# Chain of AP2-associated protein kinase 1 (Q3UHJ0 whole entry): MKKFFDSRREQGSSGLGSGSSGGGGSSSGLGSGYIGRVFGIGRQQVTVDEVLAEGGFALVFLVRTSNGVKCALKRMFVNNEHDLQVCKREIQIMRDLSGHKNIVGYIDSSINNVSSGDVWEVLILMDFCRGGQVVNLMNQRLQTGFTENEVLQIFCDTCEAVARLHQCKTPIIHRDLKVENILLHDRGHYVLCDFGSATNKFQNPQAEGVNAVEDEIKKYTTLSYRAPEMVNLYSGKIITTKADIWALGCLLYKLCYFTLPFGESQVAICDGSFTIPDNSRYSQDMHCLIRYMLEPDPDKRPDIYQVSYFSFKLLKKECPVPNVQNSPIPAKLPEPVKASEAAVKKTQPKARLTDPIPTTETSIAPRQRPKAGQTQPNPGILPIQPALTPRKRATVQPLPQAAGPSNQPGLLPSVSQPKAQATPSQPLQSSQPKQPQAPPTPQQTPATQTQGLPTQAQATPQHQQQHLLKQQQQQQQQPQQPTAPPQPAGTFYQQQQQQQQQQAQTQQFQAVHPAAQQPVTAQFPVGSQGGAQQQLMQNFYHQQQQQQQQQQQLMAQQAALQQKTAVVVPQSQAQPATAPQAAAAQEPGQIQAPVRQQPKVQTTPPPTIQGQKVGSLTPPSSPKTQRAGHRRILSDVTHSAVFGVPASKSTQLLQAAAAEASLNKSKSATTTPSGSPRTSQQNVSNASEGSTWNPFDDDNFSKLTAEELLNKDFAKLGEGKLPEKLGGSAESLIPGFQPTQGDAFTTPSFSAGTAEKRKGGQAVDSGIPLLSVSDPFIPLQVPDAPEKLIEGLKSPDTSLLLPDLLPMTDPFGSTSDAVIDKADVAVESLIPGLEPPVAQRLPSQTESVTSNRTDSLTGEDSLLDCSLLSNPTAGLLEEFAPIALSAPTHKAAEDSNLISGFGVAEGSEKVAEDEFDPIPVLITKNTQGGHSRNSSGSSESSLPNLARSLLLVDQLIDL
substance,measurement,setting,value
"ADP/ATP translocase 2, P05141",listed as a hit,[1],yes
same,listed as a hit,[2],yes
same,listed as a hit,[3],yes
same,listed as a hit,[4],yes
"ATP synthase F(1) complex subunit alpha, mitochondrial, P25705",listed as a hit,[5],yes
same,listed as a hit,[6],yes
same,listed as a hit,[7],yes
same,listed as a hit,[8],yes
same,listed as a hit,[2],yes
same,listed as a hit,[3],yes
same,listed as a hit,[9],yes
"Ras-related protein Rab-11A, P62491",listed as a hit,[10],yes
"BOS complex subunit NOMO3, P69849",listed as a hit,[11],yes
"Neurofilament medium polypeptide, P08553",listed as a hit,[12],yes
"AP-2 complex subunit mu, P84091",listed as a hit,[13],yes
same,listed as a hit,[14],yes
"AP-3 complex subunit beta-1, O00203",listed as a hit,[15],yes
"ADP/ATP translocase 1, P48962",listed as a hit,[16],yes
"Mitochondrial-processing peptidase subunit alpha, Q10713",listed as a hit,[17],yes
"Fumarate hydratase, mitochondrial, P07954",listed as a hit,[18],yes
same,listed as a hit,[2],yes
"AP-3 complex subunit delta-1, O54774",listed as a hit,[19],yes
same,listed as a hit,[20],yes
"B-cell receptor-associated protein 29, Q61334",listed as a hit,[21],yes
"AP-2 complex subunit mu, Q96CW1",listed as a hit,[22],yes
"ATP synthase peripheral stalk subunit d, mitochondrial, O75947",listed as a hit,[23],yes
same,listed as a hit,[3],yes
same,listed as a hit,[9],yes
"AP-2 complex subunit alpha-1, P17426",listed as a hit,[13],yes
same,listed as a hit,[14],yes
"Glyceraldehyde-3-phosphate dehydrogenase, P16858",listed as a hit,[24],yes
same,listed as a hit,[25],yes
"14-3-3 protein gamma, P61982",listed as a hit,[26],yes
"14-3-3 protein epsilon, P62259",listed as a hit,[26],yes
"2-oxoglutarate dehydrogenase complex component E1, Q02218",listed as a hit,[27],yes
"Malate dehydrogenase, mitochondrial, P40926",listed as a hit,[28],yes
same,listed as a hit,[29],yes
same,listed as a hit,[30],yes
same,listed as a hit,[31],yes
same,listed as a hit,[32],yes
same,listed as a hit,[33],yes
same,listed as a hit,[34],yes
same,listed as a hit,[35],yes
same,listed as a hit,[36],yes
same,listed as a hit,[37],yes
same,listed as a hit,[38],yes
same,listed as a hit,[39],yes
same,listed as a hit,[40],yes
same,listed as a hit,[41],yes
same,listed as a hit,[42],yes
same,listed as a hit,[43],yes
same,listed as a hit,[44],yes
same,listed as a hit,[45],yes
same,listed as a hit,[46],yes
same,listed as a hit,[47],yes
same,listed as a hit,[48],yes
same,listed as a hit,[49],yes
same,listed as a hit,[50],yes
"Neurofilament light polypeptide, P08551",listed as a hit,[12],yes
same,listed as a hit,[51],yes
same,listed as a hit,[52],yes
"Synaptopodin, Q8CC35",listed as a hit,[53],yes
"Myc box-dependent-interacting protein 1, O08539",listed as a hit,[54],yes
"Adenylyl cyclase-associated protein 1, P40124",listed as a hit,[55],yes
"Trifunctional enzyme subunit alpha, mitochondrial, P40939",listed as a hit,[56],yes
same,listed as a hit,[45],yes
"ATP-dependent 6-phosphofructokinase, muscle type, P47857",listed as a hit,[57],yes
"ATP synthase peripheral stalk subunit b, mitochondrial, P24539",listed as a hit,[58],yes
"Isoleucine--tRNA ligase, cytoplasmic, Q8BU30",listed as a hit,[59],yes
"Cytoplasmic FMR1-interacting protein 2, Q5SQX6",listed as a hit,[60],yes
"WD repeat-containing protein 1, O88342",listed as a hit,[55],yes
"ATP synthase F(1) complex subunit gamma, mitochondrial, P36542",listed as a hit,[7],yes
same,listed as a hit,[61],yes
